Source: PubChem
A350 fluor = compounds fluorescent in Alexa 350 spectral region | Compound autofluorescence, 340/450 nm, Alexa 350 dye-equivalents; stronger effect = higher value | max dye-equivalent concentration, M | hit rate 11% among 59,000; in the data active means max dye-equivalent concentration above about 10 nM; inconclusive means mostly about 1.1 nM to 9.6 nM
4MU fluor = compounds fluorescent in 4-MU spectral region; compound autofluorescence, 340/450 nm, 4-MU equivalents; stronger effect = higher value; max dye-equivalent concentration, M; hit rate 11% among 59,000; AID 589; in the data active means max dye-equivalent concentration above about 10 nM; inconclusive means mostly about 1.1 nM to 9.6 nM
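Intrinsic fluorescence at 340/450 nm (ex/em) was read after 15 min at room temperature in pH 8.0, 100 mM Tris. Each compound concentration expressed as 4-MU-equivalent concentration from a six-point 4-MU standard series on each plate.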
HADH2 inh = blocks human hydroxyacyl-CoA dehydrogenase type II. Potency, µM (doses to about 57.1 µM), inactives show at the top dose activity change, negative = inhibition, actives largely listed as inhibitors. hit rate 3.4% among 73,000. Q99714. recombinant HADH2, NADH fluorescence, beta-hydroxybutyryl-CoA; further: potency means the concentration at half of the fitted maximal effect; on the % scale 0 is the no-effect control and ±100 the full control effect; nearly all actives have a fitted effect of over 60% in size
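NADH fluorescence (ex 360/em 450 nm) read every 30 s for 4 min; activity taken as last-minus-first time point difference. Enzyme 20 nM, NAD+ 1 mM, beta-hydroxybutyryl-CoA 90 uM, pH 9.0 Tris buffer.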
AID923 = qHTS Assay for Allosteric/Competitive Inhibitors of Caspase-1: Spectroscopic Profiling in AFC Spectral Region; compound fluorescence, AFC spectral region (405/520 nm); Potency, µM (highest dose often 57.5 µM), inactives show top-dose fluorescence increase, most hits filed as activators; hit rate 1.1% among 75,000; further: potency means the concentration at half of the fitted maximal effect; 0% is about no effect
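Baseline compound fluorescence (AFC region, 405 nm ex/520 nm em) taken from the intercept of kinetic reads with 50 nM caspase-1 and 5 uM Ac-WEHD-AFC; normalized to an on-plate AFC standard curve; compounds titrated up to 57 uM.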
GBA mod = alters purified human glucocerebrosidase activity; Potency, µM; hit rate 1.1% among 48,000; P04062; purified enzyme, resorufin glucoside fluorescence (screen aimed at inhibitors), 20 min; in the data active means potency below about 15 µM; inconclusive means mostly about 16 µM to 33 µM;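 further: potency means the concentration at half of the fitted maximal effect; the screen sought inhibitors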
Target sequence (P04062 whole entry, looked up): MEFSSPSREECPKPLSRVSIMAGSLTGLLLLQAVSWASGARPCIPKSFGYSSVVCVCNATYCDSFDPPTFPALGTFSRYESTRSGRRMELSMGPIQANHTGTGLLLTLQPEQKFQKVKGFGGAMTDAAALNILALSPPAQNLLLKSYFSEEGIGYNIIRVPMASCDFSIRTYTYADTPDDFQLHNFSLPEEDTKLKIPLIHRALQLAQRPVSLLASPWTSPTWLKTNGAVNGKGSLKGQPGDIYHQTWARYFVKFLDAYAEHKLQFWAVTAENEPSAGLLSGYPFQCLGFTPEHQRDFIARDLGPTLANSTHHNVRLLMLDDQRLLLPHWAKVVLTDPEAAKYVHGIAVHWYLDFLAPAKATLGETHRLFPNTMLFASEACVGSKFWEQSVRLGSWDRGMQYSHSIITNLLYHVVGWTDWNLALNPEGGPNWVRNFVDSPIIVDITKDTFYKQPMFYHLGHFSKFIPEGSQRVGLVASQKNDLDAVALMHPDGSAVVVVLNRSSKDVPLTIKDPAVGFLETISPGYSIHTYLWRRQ
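Normal human glucocerebrosidase (0.2 nM final) was assayed with resorufin β-D-glucopyranoside (30 uM final) in 50mM citric acid/KH2PO4, 10mM sodium taurocholate, 0.01% tween-20, pH 5.9. Compounds were titrated; fluorescence (Ex 548, Em 600) read after 20 min at RT.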
HSD17B inhib = inhibitors of human HSD17B10 dehydrogenase. recombinant HSD17B10, NADH fluorescence kinetic. Potency, µM (series often up to 57.1 µM), for inactives: at the highest dose activity change, negative = inhibition, hits mostly inhibitors. AID 893. hit rate 7.6% among 75,000;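 further: the protocol describes HADH2 (HSD17B10) and not the HSD17B4 of the title; potency means the concentration at half of the fitted maximal effect; on the % scale 0 is the no-effect control and ±100 the full control effect; nearly all actives have a fitted effect of over 70% in size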
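His-tagged E. coli-expressed HADH2 at 20 nM in 100 mM Tris-HCl pH 9.0 with 0.01 % Tween-20, preincubated 15 min with compound at room temperature. Reaction with 1 mM NAD+ and 90 uM beta-hydroxybutyryl coenzyme A; NADH fluorescence (360/450 nm) read kinetically over 4 min, last minus first point.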
Active calls of the source: *; i = inactive; ? = inconclusive; nt = no result given; ! = not confirmed by another sample; [ ] = dose if it differs, or a comment. Sampled rows, rich in hits. Any-hit rate of the full collection: about 13%. Unless noted, the call rests on the fitted dose curve; in most records, active means well fitted curve in the direction sought with a large enough effect; inconclusive means small, poorly fitted or top-dose-only effect, or another doubt; inactive means no such curve, though single readings can be large; an effect the other way counts as inactive or inconclusive.

SMILES | A350 fluor | 4MU fluor | HADH2 inh | AID923 | GBA mod | HSD17B inhib
O=C(CCCCCn1c(=S)[nH]c2cc3c(cc2c1=O)OCO3)N1CCN(C(=O)c2ccco2)CC1 | i | i | -5.5% | 1.3% | ? | -9.5%
CN(C)c1nc(OCCOC(=O)c2ccccc2)nc(N(C)C)n1 | i | i | 0.7% | -1.2% | >76.9 | 0.4%
CC(C)C(=O)N(c1ccc2oc(=O)sc2c1)S(=O)(=O)c1cccs1 | i | i | ? | 0.0% | >76.9 | 31.6µM*
Cc1cccc(NC(=O)C2CCN(S(=O)(=O)c3cccc4nsnc34)CC2)n1 | 3.1e-08M* | 3.24e-08M* | -13.0% | 0.8% | >76.9 | 1.6%
O=C(C1CCN(S(=O)(=O)c2cccc3nsnc23)CC1)N1CCCc2ccccc21 | 1.18e-08M* | 1.26e-08M* | -2.1% | 0.4% | nt | 1.9%
COc1ccc(CCC(=O)NCc2cn3ccsc3n2)cc1 | i | i | 17.4% | 0.8% | >76.9 | 1.1%
COc1ccccc1NC(=O)C1CC(=O)OC1c1ccccc1 (stereo not drawn) | 4.31e-08M* | 3.75e-08M* | -12.0% | 1.8% | >76.9 | -13.1%
NS(=O)(=O)c1ccc(CCNc2cc(=O)n(Cc3ccc(F)cc3)c(=O)[nH]2)cc1 | ? | ? | 6.2% | -0.2% | >76.9 | 25.1µM*
CCOC(=O)CNc1c(-c2ccc(O)cc2)nc2ccccn12 | 2.23e-07M* | 2.35e-07M* | ? | 10.3% | ? | 31.6µM*
O=C(Nc1ccc2oc(=O)ccc2c1)c1cccnc1 | 1.37e-08M* | 1.43e-08M* | -14.0% | -1.5% | >76.9 | ?
Cc1cc(C)cc(NC(=O)C2CCN(S(=O)(=O)c3c(C)n[nH]c3C)CC2)c1 | 1.25e-08M* | ? | 0.8% | -2.3% | >76.9 | 2.5%
CN1CCN(c2ncnc3ccc(-c4ccoc4)cc23)CC1 | ? | ? | 0.8% | 1.3% | nt | -8.4%
O=C(CCCCCn1c(=S)[nH]c2cc3c(cc2c1=O)OCO3)N1CCN(C2CCCCC2)CC1 | i | i | -1.6% | -0.3% | 0.896* | -5.3%
COc1ccc(-c2oc3ncn4nc(Cc5ccccc5)nc4c3c2-c2ccc(OC)cc2)cc1 | 7.02e-08M* | 6.88e-08M* | nt | nt | nt | nt
CCn1cc(CNC(=O)CCc2ccc(OC)cc2)cn1 | 2.65e-08M* | 2.54e-08M* | 0.0% | -1.3% | >76.9 | 9.6%
O=C1C=CC(=Nc2cccc3c(N=C4C=CC(=O)O4)cccc23)O1 | i | i | ? | -3.0%[11.5 µM] | nt | ?
COc1ccc(C2C(C(C)=O)=C(O)C(=O)N2CCO)c(OC)c1 (stereo not drawn) | i | i | -14.1% | -0.7% | >76.9 | -0.5%
Nc1ccc(N=Nc2c(S(=O)(=O)O)cc3ccccc3c2S(=O)(=O)O)cc1 | ? | ? | 14.1%[11.4 µM] | -1.9%[11.5 µM] | nt | -2.3%[11.4 µM]
CC(=O)N(c1ccc2oc(=O)sc2c1)S(=O)(=O)c1cccs1 | i | i | ? | -0.3% | >76.9 | ?
C[C@]1(c2ccccc2)O[C@@H]2C[C@@H]3[C@@H]4CCC5=CC(=O)C=C[C@@]5(C)[C@]4(F)[C@H](O)C[C@]3(C)[C@@]2(C(=O)CO)O1 | i | i | 9.0%[11.4 µM] | -3.3%[11.5 µM] | nt | 0.9%[11.4 µM]
COc1ccc(CNC(=O)C(c2cccs2)N(C(=O)c2csnn2)C2CC2)cc1 (stereo not drawn) | 1.09e-08M* | 1.08e-08M* | -11.2% | -1.1% | >76.9 | 1.2%
COc1ccc(-c2oc3ncn4nc(COc5ccccc5)nc4c3c2-c2ccc(OC)cc2)cc1 | 1.27e-07M* | 1.05e-07M* | nt | nt | nt | nt
COc1ccccc1C(=O)NC(=Nc1nc2ccccc2o1)NC(=O)c1ccccc1OC | i | i | nt | nt | nt | nt
N=c1c2c(-c3ccccc3)c(-c3ccccc3)oc2ncn1CCN1CCOCC1 | ? | ? | 8.8% | 1.7% | >76.9 | ?
CC(C)CC(=O)Nc1cccc(-c2nc3ccccc3o2)c1 | ? | i | -0.8% | -0.6% | >76.9 | ?
SMILES | A350 fluor | 4MU fluor | HADH2 inh | AID923 | GBA mod | HSD17B inhib
COS(C)(=O)=O | nt | nt | -3.6% | 1.8% | nt | 12.2%
CCn1cc(C(=O)O)c(=O)c2cc(F)c(N3CCN[C@@H](C)C3)c(F)c21 | 1.52e-08M*! | 1.75e-08M*! | 15.8µM* | 1.0%[25.7 µM] | nt | 12.6µM*
Cc1n[nH]c(C)c1S(=O)(=O)N1CCCC(C(=O)Nc2ccc3c(c2)OCCO3)C1 (stereo not drawn) | i | i | 2.9% | 1.3% | >76.9 | -1.4%
N.N.N.N.N.N.N.N.N.N.N.N.N.N.O.O.[Ru].[Ru].[Ru] | i | i | ? | -1.0% | nt | -14.6%
NC(CSCSCC(N)C(=O)O)C(=O)O (stereo not drawn) | nt | nt | nt | 0.8% | nt | 0.2%
CCCCN1C(=O)C(O)=C(C(C)=O)C1c1ccc(OC)cc1OC (stereo not drawn) | 1.81e-08M* | 1.65e-08M* | nt | nt | nt | nt
